Most compounds without a hit are left out; they make up all but 2.9% or so of the library.
MITF TRPM1 inh: MITF TRPM1 promoter inhibition in SK-MEL-5 cells; SK-MEL-5 TRPM1 promoter luciferase, 24 h; inhibition, % at 12.5 µM; actives 0.83% (n = 330,000); AID 488899;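 active = mean inhibition across replicates of 60% or more, whatever share of single replicates reaches that level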
Peg3 prom inh-1: Peg3 promoter activity inhibition; HeLa PEG-Prom luciferase reporter, luminescence, overnight; inhibition, % at 20 µM; actives 1.7% (n = 360,000); AID 588405;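 active = inhibition of at least 50% at 20 µM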
KKLEB tox: reduces viability of KKLEB cystic fibrosis airway cells; activity change (cytotoxicity), % at 5 µM; KKLEB CF airway cells viability, ATPlite luminescence, overnight; hits give low values; cells stimulated with P. aeruginosa culture filtrate; actives 0.36% (n = 360,000); AID 602141;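 active = corrected activity change at or below -50% at 5 µM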
EBV LMP1 NFkB: Epstein-Barr LMP1 NF-kappaB reporter inhibition; inhibition, % at 12.5 µM; LMP1-induced NF-kappaB luciferase reporter cells, luminescence; actives 0.69% (n = 350,000); in the data active = inhibition above about 41%;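 also: 0% = neutral control wells and 100% = reference inhibitor control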
Shn3 inh set2: inhibitors of Schnurri-3 3'UTR reporter in osteoblasts; actives 0.52% (n = 360,000); AID 588674; inhibition, % at 12.5 µM; Clone20 osteoblast Shn3 3'UTR firefly luciferase, 24 h;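 active = mean inhibition of at least 75% with every replicate also reaching 75%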;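 also: 0% = median of neutral control wells and 100% = pilot-screen positive control compound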
CF NFkB inh: blocks PAF-induced NF-kB reporter in cystic fibrosis cells. inhibition, % at 5 µM. actives 0.86% (n = 360,000). AID 588850. KKLEB NF-kB-GFP reporter, GFP fluorescence overnight;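 active = at least 50% inhibition at 5 µM, scaled per plate between neutral and stimulator controls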;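 also: PAF is a Pseudomonas aeruginosa culture filtrate used as stimulus; plate controls were PAF-stimulated DMSO wells for no effect and unstimulated DMSO wells for full effect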
Peg3 prom inh-2: Peg3 promoter inhibition confirmation; shares compounds with Peg3 prom inh-1; HeLa PEG-Prom luciferase reporter, luminescence, overnight; inhibition, % at 20 µM; actives 84% (n = 1,300); AID 602417;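 active = at 20 µM dose, 40% or more inhibition averaged across four replicates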
* hit, by the source's call; ! = not confirmed by another sample.

What do the screens show for `CC(=O)c1cccc(-c2ccnc3c2CC(C(=O)NCc2cccs2)O3)c1` (centres undefined)?
Peg3 prom inh-1: -19.6; KKLEB tox: -14.0; Shn3 inh set2: -7.1; CF NFkB inh: 15.0

What do the screens show for `CC(=O)Nc1cccc(-c2ccnc3c2CC(C)(C(=O)Nc2ccccc2)O3)c1` (centres undefined)?
Peg3 prom inh-1: 29.4; KKLEB tox: 9.8; Shn3 inh set2: 10.6; CF NFkB inh: -39.1

What do the screens show for `Cc1cccc(/C=C2/Sc3ccc(C(=O)NCCN4CCCC4)cc3NC2=O)c1`?
MITF TRPM1 inh: 88.6*; Peg3 prom inh-1: 93.8*; KKLEB tox: -18.9; EBV LMP1 NFkB: -6.1; Shn3 inh set2: -2.5; CF NFkB inh: 14.0; Peg3 prom inh-2: 100.1*

What do the screens show for `COc1ccccc1Nc1nc(N)nc(CCl)n1`?
MITF TRPM1 inh: 9.3; Peg3 prom inh-1: 26.3; KKLEB tox: -7.7; EBV LMP1 NFkB: -5.8; Shn3 inh set2: -12.9; CF NFkB inh: 13.0

Results for COc1ccc(C2c3ccc4ccccc4c3Oc3ncn(CCCO)c(=N)c32)cc1 (centres undefined) ?
MITF TRPM1 inh: 15.9; Peg3 prom inh-1: 65.1*; KKLEB tox: -15.8; EBV LMP1 NFkB: -2.8; Shn3 inh set2: 8.3; CF NFkB inh: 17.8; Peg3 prom inh-2: 86.2*

How did CC1CCCN(c2ncnc3c2cnn3-c2ccc(Cl)cc2)C1 (centres undefined) do in these assays?
MITF TRPM1 inh: 92.1*; Peg3 prom inh-1: 72.8*; KKLEB tox: -64.1*; EBV LMP1 NFkB: 60.4*; Shn3 inh set2: 77.6; CF NFkB inh: -60.4; Peg3 prom inh-2: 85.7*

Results for CC(C)CC(N)c1csc(NC(=O)NCCc2ccccc2)n1 (centres undefined) ?
Peg3 prom inh-1: 24.5; KKLEB tox: 8.8; Shn3 inh set2: -3.6; CF NFkB inh: -18.1

Results for O=C(CCl)N1CCN(S(=O)(=O)Cc2ccccc2)CC1 ?
MITF TRPM1 inh: 48.0; Peg3 prom inh-1: 30.4; KKLEB tox: -2.2; EBV LMP1 NFkB: 3.2; Shn3 inh set2: -17.7; CF NFkB inh: -10.9

What do the screens show for `CCS(=O)(=O)c1ccc(OC)c(N=Nc2ccc(O)c3ncccc23)c1`?
MITF TRPM1 inh: 11.7; Peg3 prom inh-1: -1.8; KKLEB tox: 6.8; EBV LMP1 NFkB: -7.4; Shn3 inh set2: 40.2; CF NFkB inh: 2.1

Results for CCCNC(=O)C1(C)CCCN(Cc2ccc3c(c2)OCO3)C1 (centres undefined) ?
Peg3 prom inh-1: 8.1; KKLEB tox: -6.6; Shn3 inh set2: -1.0; CF NFkB inh: 0.6

Results for CC(C)CN(C(=O)COC(=O)/C=C/c1ccc(Cl)c(Cl)c1)c1c(N)n(Cc2ccccc2)c(=O)[nH]c1=O ?
MITF TRPM1 inh: 100.4*; Peg3 prom inh-1: 88.7*; KKLEB tox: -25.7; EBV LMP1 NFkB: 10.1; Shn3 inh set2: -10.5; CF NFkB inh: 27.2; Peg3 prom inh-2: 43.8*

How did COC1CC(C)C(OC)c2cc(O)cc(c2O)NC(=O)C(C)=CC=CC(C)C(OC(N)=O)C(C)=CC(C)C1OC (centres undefined) do in these assays?
MITF TRPM1 inh: 71.5*; Peg3 prom inh-1: 57.4*; KKLEB tox: 2.1; EBV LMP1 NFkB: 47.8*; Shn3 inh set2: -0.6; CF NFkB inh: 39.6; Peg3 prom inh-2: 48.1*

What do the screens show for `CCCCc1ccc(S(=O)(=O)NC(=O)C2(C)CCN2C(=O)CC2CC2)cc1` (centres undefined)?
Peg3 prom inh-1: 9.1; KKLEB tox: -18.6; Shn3 inh set2: -4.4; CF NFkB inh: 22.6

Results for COc1cccc(NC(=O)CN(C)C(=O)c2cccnc2Nc2cccc(C(F)(F)F)c2)c1 ?
MITF TRPM1 inh: 27.7; Peg3 prom inh-1: 69.3*; KKLEB tox: -8.0; EBV LMP1 NFkB: -20.0; Shn3 inh set2: 30.5; CF NFkB inh: -17.7; Peg3 prom inh-2: 72.9*

How did COc1ccc(C[C@H]2CN3C(=NC[C@@H]3Cc3ccc(O)cc3)N2C[C@H](C)NC(=O)CCC2CCCCC2)cc1 do in these assays?
MITF TRPM1 inh: -4.3; Peg3 prom inh-1: 63.1*; KKLEB tox: -10.6; EBV LMP1 NFkB: -0.7; Shn3 inh set2: 6.2; CF NFkB inh: 9.2; Peg3 prom inh-2: 28.9

Results for O=C(N/N=C/c1ccc(Cl)c([N+](=O)[O-])c1)c1cc(-c2ccc3c4c(cccc24)CC3)n[nH]1 ?
MITF TRPM1 inh: 57.2; Peg3 prom inh-1: 111.5*; KKLEB tox: 0.8; EBV LMP1 NFkB: 35.0; Shn3 inh set2: 10.4; CF NFkB inh: -10.3; Peg3 prom inh-2: 55.4*

How did CCN1CCN(Cc2ccc(NC(=O)c3cc(NC(=O)c4ccno4)cc(OC)c3)cc2C(F)(F)F)CC1 do in these assays?
MITF TRPM1 inh: -4.4; Peg3 prom inh-1: 61.8*!; KKLEB tox: -3.5; EBV LMP1 NFkB: 1.0; Shn3 inh set2: 2.7; CF NFkB inh: 9.2; Peg3 prom inh-2: 48.2*

Results for COC1=CC(=O)c2c(ccc3ncnc(N)c23)C1=O ?
MITF TRPM1 inh: 113.2*; Peg3 prom inh-1: 92.9*; KKLEB tox: -89.9*; EBV LMP1 NFkB: 82.9*; Shn3 inh set2: 97.4*; CF NFkB inh: 81.6*; Peg3 prom inh-2: 99.0*

Results for O=c1c2ccccc2sc2ccc(C#CC3(O)CCCCC3)cc12 ?
MITF TRPM1 inh: 93.2*; Peg3 prom inh-1: 78.6*; KKLEB tox: -85.2*; EBV LMP1 NFkB: 81.2*; Shn3 inh set2: 88.7*; CF NFkB inh: -25.4; Peg3 prom inh-2: 92.4*

How did NC(N)=N/N=C/c1ccc(Cl)cc1Cl do in these assays?
MITF TRPM1 inh: 13.3; Peg3 prom inh-1: 69.3*; KKLEB tox: -22.1; EBV LMP1 NFkB: 7.7; Shn3 inh set2: 15.0; CF NFkB inh: 12.2; Peg3 prom inh-2: 82.9*

What do the screens show for `CC(C)(C)[C@H]1COC(=O)[C@H](NC(=O)OCC2c3ccccc3-c3ccccc32)C/C=C\C[C@@H](CC(=O)N[C@@H](CO)Cc2ccccc2)C(=O)N1`?
MITF TRPM1 inh: 5.6; Peg3 prom inh-1: 8.4; KKLEB tox: -4.9; EBV LMP1 NFkB: 2.6; Shn3 inh set2: 3.1; CF NFkB inh: 15.9

Results for CCOc1ccc(NC(=O)CC2C(=O)N(C)C(=S)N2CCCc2ccccc2)cc1 (centres undefined) ?
MITF TRPM1 inh: -1.6; Peg3 prom inh-1: 4.1; KKLEB tox: 6.4; EBV LMP1 NFkB: 4.5; Shn3 inh set2: 21.7; CF NFkB inh: 9.5

What do the screens show for `O=c1cc2oc3cc(O)c(O)cc3c(-c3ccccc3[N+](=O)[O-])c-2cc1O`?
MITF TRPM1 inh: 44.7; Peg3 prom inh-1: 60.3*; KKLEB tox: -20.3; EBV LMP1 NFkB: 23.2; Shn3 inh set2: 25.5; CF NFkB inh: 11.8; Peg3 prom inh-2: 74.7*

How did CCn1cc(C(=O)NCCCN2CCC(C)CC2)c(=O)c2cc(S(=O)(=O)N(C)C3CCCCC3)ccc21 do in these assays?
MITF TRPM1 inh: -3.9; Peg3 prom inh-1: 14.4; KKLEB tox: 9.4; EBV LMP1 NFkB: -9.7; Shn3 inh set2: 19.9; CF NFkB inh: 6.0

What do the screens show for `O=C(N/N=C/c1cccs1)c1n[nH]c2c1CCCC2`?
MITF TRPM1 inh: 56.7; Peg3 prom inh-1: 77.8*; KKLEB tox: -6.8; EBV LMP1 NFkB: 68.3*; Shn3 inh set2: 58.9; CF NFkB inh: 10.9; Peg3 prom inh-2: 56.4*
